For 53 compounds, activity change, negative = inhibition results are on record in PubChem BioAssay AID652058 (Broad Institute, 2013).

The campaign covered roughly 1,200 compounds. About 870 (72%) were called active. About 3% were inconclusive and are not listed.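 Rule for the calls: active = every test run fits a falling curve whose half-maximal concentration is at most twice the top valid dose; inconclusive = runs disagree, or flat 30 to 70% inhibition, or poor fit; inactive = every run inactive: flat, rising or weaker potency.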 So high a share suggests a set chosen from earlier hits. These entries were drawn from the full list. Measured potencies and affinities stand elsewhere.

This experiment is described as follows: ZM109 Env clade C HIV-1 fusion inhibitors, dose response, HeLa effector, CEM target cells, luciferase, cherry-pick (AID 652058). Particulars: HeLa Env/CEM cell fusion, 16-24 h; series mostly up to 35 µM.
Regarding `Cc1cc(C)c(CN2CCN(C(=O)Cn3ccc(NC(=O)OCc4ccccc4)nc3=O)CC2)c(C)c1`, the activity change, negative = inhibition result is “inactive”.

As for `CC(c1nc2ccccc2c(=O)[nH]1)N(C)CCOc1ccc(Cl)cc1` (stereo not drawn), the activity change, negative = inhibition result was “inactive”.

`CNC[C@@H]1Oc2ccc(NS(C)(=O)=O)cc2CC(=O)N([C@H](C)CO)C[C@H]1C`: the activity change, negative = inhibition result was “inactive”.

As to `COCC(=O)N(C)C[C@H]1Oc2ncc(Br)cc2C(=O)N([C@H](C)CO)C[C@H]1C`, the activity change, negative = inhibition entry is “inactive”.

Take `C[C@H]1CN([C@@H](C)CO)C(=O)c2cccc(NC(=O)Nc3ccc(C(F)(F)F)cc3)c2O[C@H]1CN(C)S(=O)(=O)c1ccccc1`: the activity change, negative = inhibition entry was “inactive”.

Turning to `O=C(c1cc(COc2cccc(C(F)(F)F)c2)on1)N1CCC(c2ccncc2)CC1`, the activity change, negative = inhibition result is “inactive”.

Regarding `Clc1ccc(-c2noc(CSc3nnc(-c4ccncc4)n3-c3ccccc3)n2)cc1`, the activity change, negative = inhibition result was “inactive”.

As for `CC1=C(C(=O)OCc2ccc3c(c2)OCO3)C(c2ccc(F)cc2)NC(=O)N1` (stereo not drawn), the activity change, negative = inhibition result was “inactive”.

Consider `Cc1nn(C)c(Cl)c1NC(=O)OCc1ccc(Cl)cc1Cl`, for which the activity change, negative = inhibition entry is “inactive”.

For the compound `CCNC(=O)Nc1ccc2c(c1)C(=O)N(C)[C@@H]1CC[C@@H](CC(=O)NCC3CCCCC3)O[C@@H]1CO2`, the activity change, negative = inhibition result was “inactive”.

For the compound `Cc1nn(C)cc1NC(=O)C[C@H]1CC[C@@H]2[C@@H](COc3ccc(NC(=O)C4CCC4)cc3C(=O)N2C)O1`, the activity change, negative = inhibition result was “inactive”.

With `CCNC(=O)C[C@@H]1CC[C@@H]2[C@@H](COc3ccc(NC(=O)Cc4cccs4)cc3C(=O)N2C)O1`, the activity change, negative = inhibition entry is “inactive”.

In the case of `CCNC(=O)C[C@H]1CC[C@@H]2[C@@H](COc3ccc(NC(=O)Cc4cccs4)cc3C(=O)N2C)O1`, the activity change, negative = inhibition result was “inactive”.

With `CN(C)CCCNC(=O)[C@H]1[C@H](CO)[C@H]2Cn3c(ccc(C4=CCCC4)c3=O)[C@H]2N1CCC(F)(F)F`, the activity change, negative = inhibition entry was “inactive”.

Regarding `CNC[C@H]1Oc2c(NC(=O)Nc3ccc4c(c3)OCO4)cccc2C(=O)N([C@H](C)CO)C[C@@H]1C`, the activity change, negative = inhibition result is “inactive”.

`C[C@H](CO)N1C[C@H](C)[C@H](CN(C)Cc2ccccc2)Oc2c(NC(=O)Nc3ccc4c(c3)OCO4)cccc2C1=O`: the activity change, negative = inhibition result is “inactive”.

With `C#CCn1c(=O)c2c(ncn2C)n(C)c1=O`, the activity change, negative = inhibition entry was “inactive”.

`COc1cccc(CNC(=O)C[C@@H]2C=C[C@H](NC(=O)C3CCC3)[C@H](CO)O2)c1`: the activity change, negative = inhibition result is “inactive”.

As for `Cc1ccc(-c2ccc3c(c2)O[C@@H](CN(C)Cc2cccnc2)[C@H](C)CN([C@H](C)CO)S3(=O)=O)cc1`, the activity change, negative = inhibition entry was “inactive”.

Consider `Cc1ccc(-c2ccc3c(c2)O[C@H](CN(C)Cc2cccnc2)[C@@H](C)CN([C@H](C)CO)S3(=O)=O)cc1`, for which the activity change, negative = inhibition result was “inactive”.

Take `N#Cc1ccc(CN2CCN(C(=O)CNC(=O)Cc3cccc4ccccc34)CC2)cc1`: the activity change, negative = inhibition result is “inactive”.

`Cc1cc(C)c(CN2CCN(C(=O)Cn3cnc4c(NCc5ccccc5)ncnc43)CC2)c(C)c1`: the activity change, negative = inhibition result is “inactive”.

For `CSc1ncccc1C(=O)OCC(=O)Nc1ccc(C)c(S(=O)(=O)N2CCOCC2)c1`, the activity change, negative = inhibition result was “inactive”.

`O=C(OCCOc1cccc(Cl)c1)c1cc(S(=O)(=O)N2CCCCC2)ccc1N1CCOCC1`: the activity change, negative = inhibition result was “inactive”.

As to `Nc1ccc(S(=O)(=O)c2ccc(N3CCOCC3)c(N)c2)cc1`, the activity change, negative = inhibition entry is “inactive”.

On to `C[C@H]1NC(=O)[C@@]2(C)[C@H](c3ccccc3)[C@H]3COc4ccccc4[C@@H]3N2C1=O`, for which the activity change, negative = inhibition entry was “inactive”.

Regarding `COc1cc2c(cc1OC)C(=O)N1[C@H]3c4cc(Cl)ccc4OC[C@@H]3[C@H](c3ccccc3)[C@]1(C)C(=O)N2`, the activity change, negative = inhibition result was “inactive”.

As for `COc1ccc(-c2nn(C)c(=O)c3ccccc23)cc1NC(=O)COc1ccccc1`, the activity change, negative = inhibition entry was “inactive”.

For `COc1ccc(OCC(=O)Nc2cc(-c3nn(C)c(=O)c4ccccc34)ccc2OC)cc1`, the activity change, negative = inhibition result was “inactive”.

In the case of `Cc1ccc(-c2ccc3c(c2)O[C@@H](CN(C)C(=O)C2CCCCC2)[C@H](C)CN([C@H](C)CO)S3(=O)=O)cc1`, the activity change, negative = inhibition result is “inactive”.

In the case of `Cc1ccc(-c2ccc3c(c2)O[C@@H](CN(C)Cc2ccncc2)[C@H](C)CN([C@H](C)CO)S3(=O)=O)cc1`, the activity change, negative = inhibition result was “inactive”.

As to `Cc1ccc(-c2ccc3c(c2)O[C@H](CN(C)Cc2ccncc2)[C@@H](C)CN([C@@H](C)CO)S3(=O)=O)cc1`, the activity change, negative = inhibition result was “inactive”.

With `C[C@H](CO)N1C[C@H](C)[C@H](CN(C)Cc2ccccc2F)Oc2cc(C3=CCCC3)ccc2S1(=O)=O`, the activity change, negative = inhibition result was “inactive”.

Consider `Cc1ccccc1S(=O)(=O)NC(=O)C1(C)CCN1C(=O)CCc1ccc(Cl)cc1Cl` (stereo not drawn), for which the activity change, negative = inhibition result is “inactive”.

Take `O=C(c1cccc(S(=O)(=O)N2CCN(c3ccccc3)CC2)c1)N1CCCC(C(F)(F)F)C1` (stereo not drawn): the activity change, negative = inhibition entry is “inactive”.

For `N#Cc1ccc(CSc2nnc(COc3ccccc3)n2-c2ccccc2)cc1`, the activity change, negative = inhibition result is “inactive”.

Consider `COC(=O)[C@@]1(Cc2ccc(F)cc2)[C@H]2c3cc(C(=O)N(C)C)n(CCO)c3C[C@H]2CN1C(=O)c1ccccc1`, for which the activity change, negative = inhibition entry was “inactive”.

As for `CC(NC(=O)c1ccccc1NC(=O)CN1CCc2ccccc2C1)c1ccccc1` (stereo not drawn), the activity change, negative = inhibition result was “inactive”.

Regarding `Cc1cccc(N2CCN(C(=O)CCCSc3nc4ccccc4[nH]3)CC2)c1C`, the activity change, negative = inhibition result was “inactive”.

On to `Cc1ccc(-n2nnnc2SCn2nnc3ccccc3c2=O)c(C)c1`, for which the activity change, negative = inhibition result is “inactive”.

For `O=C(NCc1cccnc1)c1c[nH]c2cc3c(cc2c1=O)OCCO3`, the activity change, negative = inhibition entry was “inactive”.

Take `N#C[C@H]1[C@@H](c2ccccc2/C=C/c2ccccc2)[C@@H](CO)N1S(=O)(=O)c1cccc(F)c1`: the activity change, negative = inhibition result is “inactive”.

As to `Cc1ccc(CSCCNC(=O)c2ccc(Cl)c(S(=O)(=O)N3CCOCC3)c2)cc1`, the activity change, negative = inhibition result is “inactive”.

Consider `Cc1nc2sc(C(c3ccco3)N3CCC(Cc4ccccc4)CC3)c(O)n2n1` (stereo not drawn), for which the activity change, negative = inhibition result was “inactive”.

In the case of `C[C@H]1CN([C@@H](C)CO)C(=O)Cc2cc(N(C)C)ccc2O[C@H]1CN(C)CC1CC1`, the activity change, negative = inhibition result was “inactive”.

As to `COCCCNC(=O)c1sc2ncnc(N3CCc4ccccc4C3)c2c1C`, the activity change, negative = inhibition entry is “inactive”.

For the compound `CC(C)(C)OC(=O)N1CCc2onc(-c3ccc(Br)cc3)c2C1=O`, the activity change, negative = inhibition entry was “inactive”.

On to `COc1ccc(Nc2ncc(C(=O)N3CCN(c4ccc(F)cc4)CC3)c3ccccc23)cc1`, for which the activity change, negative = inhibition result is “inactive”.

On to `c1coc(CNc2c3c(nc4ccccc24)CCC3)c1`, for which the activity change, negative = inhibition result is “inactive”.

Regarding `Cc1ccc(NS(=O)(=O)c2cc(C(=O)N(C)C3CCN(C)CC3)ccc2Cl)cc1Cl`, the activity change, negative = inhibition result was “inactive”.

For `Cc1cc(Cl)c(S(=O)(=O)N2CCCC2)cc1OCC(=O)NC1CCCCC1`, the activity change, negative = inhibition entry is “inactive”.

For the compound `C=CCOc1c(Br)cc(CNc2ccc(NC(=O)C(C)C)c(OC)c2)cc1OC`, the activity change, negative = inhibition entry was “inactive”.

`Cc1noc(C)c1NC(=O)N(C)C[C@H]1OCCCC[C@H](C)Oc2ccc(NC(=O)c3ccccc3)cc2C(=O)N([C@H](C)CO)C[C@@H]1C`: the activity change, negative = inhibition result is “inactive”.
